A selection: hits, their analogues and other compounds. The true share with any hit is near 7%.
ADAM10 inh: ADAM10 inhibition, QFRET primary screen. O14672. recombinant ADAM10, EDANS/DABCYL FRET peptide cleavage, 3 h. inhibition, % at 7 µM. 370,000 compounds, 0.62% hits. AID 720582;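 active means inhibition above a per-campaign cutoff equal to the mean of compounds falling between control-based bounds plus 3 SD, cut at about 20% in these data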;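 further: 0% = DMSO wells while the 100% control is not disclosed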
rCAG binder: r(CAG) repeat RNA binding; inhibition, % at 3 µM; TO-PRO-1 dye displacement fluorescence; 370,000 compounds, 1.3% hits; AID 651821;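 active means inhibition above the plate cutoff, the mean of all test compounds on that plate plus 3 SD, cut at about 35% in these data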;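 further: 0% = DMSO alone and 100% = 100 µM mitoxantrone as full dye displacement; higher means more dye released from RNA so lower well fluorescence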
proKLK7 act: proKLK7 (human) activation, primary screen; 370,000 compounds, 0.9% hits; AID 652039; purified proKLK7, EDANS-DABCYL substrate fluorescence; 100% is mature enzyme control, 0% vehicle; activation, % at 7 µM;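 active means activation above the mean of all tested compounds plus 3 SD, computed per campaign excluding outliers beyond control limits, cut at about 13% in these data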
AHR activator: activates the human aryl hydrocarbon receptor; AHR-responsive luciferase reporter cells, luminescence; AID 2796; 320,000 compounds, 2.5% hits; P35869; activation, % at 5 µM; in the data active means activation above about 47%;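 further: 0% = vehicle wells and 100% = reference agonist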
Target sequence (P35869 whole entry, looked up): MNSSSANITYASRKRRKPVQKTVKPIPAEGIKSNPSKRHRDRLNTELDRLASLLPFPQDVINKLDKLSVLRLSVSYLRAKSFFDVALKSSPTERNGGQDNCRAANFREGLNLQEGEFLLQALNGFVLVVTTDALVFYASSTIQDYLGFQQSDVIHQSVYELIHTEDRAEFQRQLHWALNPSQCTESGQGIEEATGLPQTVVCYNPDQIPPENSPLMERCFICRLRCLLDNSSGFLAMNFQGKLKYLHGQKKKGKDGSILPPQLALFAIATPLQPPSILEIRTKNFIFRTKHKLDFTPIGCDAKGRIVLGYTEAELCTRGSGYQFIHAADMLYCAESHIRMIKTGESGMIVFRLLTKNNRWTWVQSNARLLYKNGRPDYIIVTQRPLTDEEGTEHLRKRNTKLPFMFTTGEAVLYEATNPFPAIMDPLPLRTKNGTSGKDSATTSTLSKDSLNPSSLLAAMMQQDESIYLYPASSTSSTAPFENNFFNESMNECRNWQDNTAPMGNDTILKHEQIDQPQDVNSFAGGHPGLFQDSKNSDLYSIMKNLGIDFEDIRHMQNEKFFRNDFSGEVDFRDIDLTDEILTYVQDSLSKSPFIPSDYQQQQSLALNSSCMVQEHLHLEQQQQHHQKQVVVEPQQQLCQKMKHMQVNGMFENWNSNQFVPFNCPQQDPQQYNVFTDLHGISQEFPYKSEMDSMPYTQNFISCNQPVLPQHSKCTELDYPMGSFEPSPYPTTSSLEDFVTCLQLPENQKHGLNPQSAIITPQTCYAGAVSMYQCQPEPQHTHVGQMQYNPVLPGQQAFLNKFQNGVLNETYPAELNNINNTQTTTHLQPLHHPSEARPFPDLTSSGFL
NR3A LBD binder: NR3A (human) ligand-binding domain modulation | NR3A LBD differential scanning fluorimetry, Tm shift; 0% = protein alone, 100% = glycine-bound protein | AID 1259313 | Tm shift relative to glycine control, % at 25 µM | 340,000 compounds, 2.5% hits;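 active means melting temperature shift of at least 10% of the positive control shift, at one fixed dose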
ADAM17 inh: inhibits human ADAM17 | P78536 | recombinant ADAM17, EDANS/DABCYL FRET peptide cleavage | inhibition, % at 6.95 µM | 370,000 compounds, 0.83% hits;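 active means inhibition above the mean of compounds lying between control limits plus 3 SD, set per campaign, cut at about 8.5% in these data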;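 further: 0% = DMSO-only wells as the low control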
ADAM10 counter: counter-screen for ADAM17 exosite inhibitors: inhibitors of human ADAM10; recombinant ADAM10, EDANS/DABCYL FRET peptide cleavage, 3 h; AID 743256; 2,900 compounds, 47% hits; inhibition, % at 6.95 µM; shares compounds with ADAM17 inh;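 active means mean inhibition over the triplicate runs exceeds the activity threshold set in the earlier primary screen, cut at about 20% in these data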;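 further: 0% = DMSO wells and 100% = marimastat wells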
ADAM17 confirm: human ADAM17 inhibition, confirmation; shares compounds with ADAM17 inh; recombinant ADAM17, EDANS/DABCYL QFRET peptide cleavage; inhibition, % at 6.95 µM; 2,900 compounds, 65% hits; AID 743257;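 active means mean inhibition across replicates above the hit cutoff set in the primary screen, cut at about 8.5% in these data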;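 further: 0% = DMSO wells and 100% = marimastat wells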
* = called active by the depositor; x = not tested or not shown.

SMILES | ADAM10 inh | rCAG binder | proKLK7 act | AHR activator | NR3A LBD binder | ADAM17 inh | ADAM10 counter | ADAM17 confirm
COc1ccc2c(=O)c(C(=O)NCCc3ccccc3)c[nH]c2c1 | 1 | -1 | 0 | 35 | -1 | -3 | x | x
CC(C)CC(N)c1csc(Nc2ccccn2)n1 (centres undefined) | -15 | 11 | 0 | x | x | -3 | x | x
O=C(Nc1ccc2c(c1)CCC2)c1cccc(S(=O)(=O)N2CCN(c3ccccc3)CC2)c1 | 16 | 9 | -1 | 24 | -3 | 9.1* | 20* | 15*
COc1ccc(CCNCC(O)Cn2c3ccccc3c3ccccc32)cc1OC (centres undefined) | 0 | 5 | 0 | 3 | -2 | 4 | x | x
CCOC(=O)/C(=C/C=C1\Sc2ccccc2N1CC)C(C)=O | x | x | x | 46 | 0 | x | x | x
C=CCNC(=O)C1CCN(c2cncnc2)CC1 | -17 | 0 | 0 | x | x | -6 | x | x
Cc1ccc(NC(=O)CCC(=O)N2CCC(C)CC2)c([N+](=O)[O-])c1 | -1 | -6 | 0 | 4 | 2 | -2 | x | x
CCCc1c(C(=O)Nc2cc(C(C)(C)C)on2)cnn1-c1ccccc1 | 9 | -2 | 0 | -3 | 1 | -2 | x | x
C=C(C)CSc1nc2ncc(Cl)cc2[nH]1 | -8 | 2 | 0 | 14 | -1 | 0 | x | x
COc1ccc(OC)c(NC(=O)C2CC(C)=C(C)CC2C(=O)O)c1 (centres undefined) | 19 | 15 | -1 | 8 | 1 | 11* | -9 | -1
COc1ccc(/C=C/C(=O)Nc2cccc(S(=O)(=O)N3CCOCC3)c2)cc1OC | -108 | 5 | 2 | x | -4 | -39 | x | x
COc1ccc(-c2csc(NC(=O)C3COc4ccccc4O3)n2)cc1OC (centres undefined) | 11 | 9 | 0 | 15 | -8 | 8.9* | 15 | 10*
CCCCCCC12C(=Cc3cc(C)ccc31)c1ccccc1C(CC(=O)NCc1ccccc1)N2C(=O)OC (centres undefined) | -22 | 6 | 0 | x | x | -7 | x | x
O=C(OCc1nc2ccsc2c(=O)[nH]1)c1ccco1 | -3 | 0 | 0 | 6 | 0 | -2 | x | x
O=C(NCc1cccc(C(F)(F)F)c1)c1cccc(S(=O)(=O)NCc2ccccc2)c1 | 18 | 2 | 0 | 2 | -1 | 12* | 24* | 11*
COc1ccc(OC)c(C=NNC(=O)NN=Cc2cc(OC)ccc2OC)c1 | -265 | 0 | -6 | x | x | -71 | x | x
Cn1cnc(S(=O)(=O)N2CCCCC2c2cc(C(=O)Nc3ccc(F)c(Cl)c3)no2)c1 (centres undefined) | -4 | 2 | 1 | x | x | 2 | x | x
COc1ccc(NC(=O)Nc2ccc3c(c2)CC(=O)N([C@H](C)CO)C[C@H](C)[C@H](CN(C)Cc2ccc(C(=O)O)cc2)O3)cc1 | 7 | 32 | -1 | -1 | -3 | 9.0* | 10 | 8
Cc1cc(C)n2c(Nc3ccc4c(c3)OCCO4)c(CC(C)C)nc2n1 | -4 | 3 | 1 | x | x | -1 | x | x
COC(=O)[C@]12C[C@H](CC(=O)N3CCCC3)C(=O)N(Cc3ccccc3)C1=C[C@H](C1CCCC1)O[C@@H]2C | -4 | -1 | 0 | x | x | -1 | x | x
CCN(Cc1ccccc1)S(=O)(=O)c1c(C)n(C)c(=O)n(C)c1=O | -3 | -4 | 0 | 0 | 4 | 1 | x | x
C[C@@H]1CC[C@]2(O[C@H](CCO)C[C@@H](O)[C@@H]2O)O1 | 8 | 4 | 0 | 1 | 0 | 8.8* | 10 | 4
O=C1CCC[C@H]2C[C@H](NCc3ccccc3Cl)CC[C@]23CCCN13 | -3 | x | x | x | x | -2 | x | x
O=S(=O)(Nc1ccc(-c2csc(-c3ccccc3)n2)cc1)c1ccc(F)cc1 | 16 | 29 | -1 | 1 | 22* | 11* | 20* | 19*
COc1cccc(CNc2ccc([N+](=O)[O-])cc2C)c1 | 17 | 3 | 1 | 6 | -13 | 12* | 15 | 12*
SMILES | ADAM10 inh | rCAG binder | proKLK7 act | AHR activator | NR3A LBD binder | ADAM17 inh | ADAM10 counter | ADAM17 confirm
CSc1ncc(Cl)c(C(=O)Nc2cccc3ccccc23)n1 | -4 | 1 | 0 | 5 | 2 | 6 | x | x
C[C@H](c1ccccc1)N1C[C@H](COCc2ccccc2)Oc2cc(N3CC[C@@H](O)C3)ccc2S1(=O)=O | 13 | 11 | 0 | x | x | 9.8* | 29* | 15*
O=C(O)c1ccccc1N=Nc1ccc(O)cc1 | 6 | 3 | 0 | -1 | -1 | 3 | x | x
CC(=O)Nc1csc2ccccc12 | 2 | -1 | 0 | 9 | -1 | 0 | x | x
COc1ccc(-n2c(=S)[nH]c3c(oc4ccccc43)c2=O)cc1 | 6 | 4 | -1 | 46 | 4 | 9.2* | 3 | 6
CCOc1ccc(CNC(=S)N/N=C/c2ccc(OC)c(OC)c2)cc1 | 10 | 3 | 0 | 12 | -17 | 8.7* | 14 | 15*
NS(=O)(=O)c1ccc(NC(=O)N[C@@H](Cc2ccccc2)C(=O)O)cc1 | 0 | 3 | 0 | x | -1 | 9.8* | 11 | 8
COCCN1Cc2cccc(C(=O)Nc3ccc(C)c(C)c3)c2C1=O | 8 | 5 | -4 | -13 | 7 | -2 | x | x
COc1ccc(C2c3c(-c4ccccc4O)n[nH]c3C(=O)N2CCc2ccc(OC)c(OC)c2)cc1 (centres undefined) | 24* | 8 | 0 | 6 | -10 | 12* | 23* | 15*
O=C1/C(=C\c2cccc(O)c2)SC(=S)N1Cc1ccccc1 | 10 | 25 | 0 | -6 | 5 | 8.8* | 13 | 6
CC(=O)c1ccccc1OCC(=O)Nc1cccc(S(=O)(=O)N2CCCC2)c1 | -11 | 2 | 1 | 1 | -1 | 9.3* | 10 | 4
COc1ccc(CCNC(=O)COC(=O)CCC(=O)c2ccc(F)cc2)cc1OC | 4 | -5 | 0 | 1 | 0 | -3 | x | x
CS(=O)(=O)N1CCN(c2ccc(NC(=O)C(c3ccccc3)c3ccccc3)cc2)CC1 | 17 | 13 | 0 | 0 | -3 | 13* | 6 | 3
Cn1cccc1/C=C1\SC(=S)N(NC(=O)c2ccc(F)cc2)C1=O | 15 | 3 | 0 | -2 | -4 | 13* | 8 | 4

Assay outcomes (PubChem)
